Pf Dd2 growth: Plasmodium falciparum Dd2 growth inhibition. P. falciparum Dd2 growth, SYBR Green, 72 h. Potency, µM (top dose mostly 28.9 µM), for inactives: top-dose activity, negative = inhibition, usual class: inhibitors. actives 4.3% (n = 120,000). AID 1347417; active means well fitted inhibition curve with a large enough effect;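 further: plate controls were DMSO vehicle for no effect and reference drug for full effect; nearly all actives have a fitted effect of over 65% in size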
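Readout: SYBR Green fluorescence, 485 nm excitation, 535 nm emission, after ~16 h lysis at 37C. Before that, Dd2-infected red cells (2.5% hematocrit) grew 72 h with compound, 29 uM top final concentration.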
An asterisk follows results filed as active; i = inactive; ! = a repeat was not active; [ ] = another dose, or the depositor's remark. This excerpt belongs to a sample that is enriched for hits. Potency means the concentration at half of the fitted maximal effect.

SMILES	Pf Dd2 growth
Cc1noc(C)c1[S+](=O)([O-])N1CCC2(CC1)COc1ccccc1NC2=O	8.9µM*
COC(=O)c1ccccc1NC(=O)N(Cc1ccc(C)cc1)Cc1cccn1-c1nnc(N2CCCC2=O)s1	2%
O=C1CCN(S(=O)(=O)c2ccccc2)CCCN(C(=O)c2cc3ccccc3[nH]2)CCN1	-26%
Cc1ccc2[nH]c(CN3CCNCC(C(=O)O)C3)nc2c1C (stereo not given)	-13%
COCCNC(=O)c1cc(-c2ccc(OC)cc2)nc2c1c(C)nn2-c1ccccc1	-30%
Cc1ccc(C(=O)N2CCC(N3C(=O)C4(CCCC4)C3c3ccccc3)CC2)s1 (stereo not given)	-38%
COC(=O)c1ccc2nc(C[C@@H]3C[C@@H](C(C)C)[C@H](CNC(=O)CCC(=O)O)C=C3C)[nH]c2c1	i
CN(C)c1ccc(-c2nnc([C@H]3CCN(Cc4ccccc4F)C3)o2)cc1	-7%[44.1 µM]
COc1cccc(C(=O)N2CCc3cc(OC)c(OC)cc3C2COc2ccc3c(C)cc(=O)oc3c2)c1 (stereo not given)	8.9µM*
Cc1ccc(C(=O)Nc2ccc(S(=O)(=O)N(Cc3ccccc3)c3ccccc3)cc2)cc1	94%
COCCN1CC(CO)C2(CCN(C(=O)Cc3c(C)noc3C)CC2)C1 (stereo not given)	36%
COc1ccc(C(=O)N[C@H]2CO[C@H]3[C@@H]2OC[C@H]3OCc2ccccc2)cc1	0%[44.1 µM]
CCc1ccc2c(c1)c(=O)c(S(=O)(=O)c1ccc(F)cc1)cn2CC(=O)Nc1ccccc1OC	-29%
Cc1sc2c(c1C)c(=O)n(Cc1ccccc1)c(=O)n2CC(=O)N(C)c1ccccc1	29%
CC1CCC2(CC1)NC(=O)N(CC(=O)N1CCCCC1)C2=O (stereo not given)	5%
O=C(c1cccc2[nH]ccc12)N1CCC([C@@H]2CNC[C@H]2CO)CC1	14%
CO[C@H]1[C@H](NC(=O)c2ccc(=O)n(C)n2)c2ccccc2C12CCNCC2	11%
NC1CC(c2nnc(COc3ccc4c(c3)CCNCC4)n2C2CC2)C1 (stereo not given)	10µM*!
CC(=O)c1ccc(N2C(=O)N(CC(=O)c3ccc(C)cc3)c3ccccc3S2(=O)=O)cc1	-21%
CCSc1nc2ccccc2c(OCc2cc(C(=O)OC)ccc2OC)c1C(=O)OC	-9%
Cc1cccc(Cn2cc(/C=C(/C#N)C(=O)Nc3cccc(Cl)c3)c3ccccc32)c1	3.5µM*
CCOC(=O)C1=C(C)N=C2SC=C(CC(=O)NCc3ccco3)N2C1c1ccccc1F (stereo not given)	-18%
Cc1cccc(O[C@H]2COCCN(Cc3nccn3C)C2)n1	11µM*
CCC1(N2CCN(C(=O)c3cc(Cl)ccc3OC)CC2)CCN(C(=O)NC)C1 (stereo not given)	i
CCc1ccc(-c2cn3c(n2)sc2cc(C(=O)NC4CCCCC4)ccc23)cc1	i
SMILES	Pf Dd2 growth
CCn1c2ccccc2c2nnc(N3CCN(c4cccc(Cl)c4)CC3)nc21	-4%
CNC(=O)CCn1ncc2cc(OC3CCc4cccc(-c5ccc(O)c(F)c5)c43)ccc21 (stereo not given)	i
Cc1nnc(CN(C)C(=O)c2cccc(S(=O)(=O)N3CCOCC3)c2)o1	-4%
Cc1ccc(C2=NC3(CCN(C(=O)c4ccncc4)CC3)ON2)cc1	-24%
CSc1ccc(-c2nc(CN3CCOC(CCO)C3)c(C)o2)cc1 (stereo not given)	-10%
Cc1ccc(C2c3c(-c4ccccc4O)n[nH]c3C(=O)N2CCc2ccccc2)cc1 (stereo not given)	10µM*
COc1ccc(-c2onc(C)c2C(=O)NCc2c(OC)cc(OC)cc2OC)cc1	i
O=C(NCCn1ccn2nc(-c3ccc(F)cc3)cc2c1=O)c1ccc(F)c(Cl)c1	i
CCOc1ccc(-c2nonc2NC(=O)c2ccco2)cc1OCC	2.5µM*
CCc1cnc(N2CCC(Oc3cnc4c(ccn4CCN[S+](C)(=O)[O-])c3)CC2)nc1	-1%
Cc1cc(CN2CCOc3c(O)cc(-c4ccccc4C)cc3C2)on1	-27%
CC(=O)N1CCC(CC(=O)N2CCN(c3cc(-c4ccccc4)[nH]n3)CC2)CC1	12%
O=C1CCC(C(=O)N2CCSCC2)CN1CCc1cccc(F)c1 (stereo not given)	0%
O=C1Nc2cnccc2C2(CCN([S+](=O)([O-])c3cccc(C(F)(F)F)c3)C2)O1 (stereo not given)	-7%
COc1ccc(OC)c(NC(=O)Cn2cc(C(=O)c3ccccc3)c3ccccc32)c1	i
COc1cccc(Nc2cc3c(cn2)CN(Cc2cccnc2)CCN3)c1	-15%[44.1 µM]
Cc1cccc(CNC(=O)c2ccc3c(c2)N(C)C2CCCN2C3=O)c1 (stereo not given)	10µM*
Cc1ccc(NC(=O)N2CCC(CCNC(=O)c3cccc(F)c3)CC2)cc1F	13µM*
CC1=C[C@@H](CNC(=O)CCC(=O)O)[C@H](C(C)C)C[C@H]1Cc1nc2ccc(F)cc2[nH]1	-17%[44.1 µM]
CCN(CC1CCN(C2CCN(C)CC2)CC1)C(=O)c1ccc(-c2ccccc2)cc1	13µM*
COC1CCC12CCN(C(=O)NC(C)(C)C)CC2 (stereo not given)	7%

Screening results from PubChem.
